According to PubChem BioAssay AID652134 (The Scripps Research Institute Molecular Screening Center, 2013):
About 2,100 (88%) of roughly 2,400 compounds were called active.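 Rule for the calls: active = inhibition above the average of every tested compound plus 3 SD (cut at about 3.8% in these data); inactive = the rest.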 So high a share suggests a set chosen from earlier hits. The list is a sample of the results.

Biological target: Nuclear receptor subfamily 0 group B member 1 (Homo sapiens) (UniProt P51843)
Assay: DAX1 (NR0B1) inhibitors relieving SF-1 repression, confirmation, cell-based, luminescence, HEK293T, full-length DAX-1, SF-1 activated StAR promoter (AID 652134);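 note: 0% = DAX-1 cells with DMSO and 100% = no DAX-1 control cells with DMSO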
Settings: HEK293T StAR-promoter luciferase reporter, SF-1/DAX-1 repression; at 6.8 µM; stronger effect = higher value

Nuclear receptor subfamily 0 group B member 1 (Homo sapiens), sequence (P51843 whole entry, looked up): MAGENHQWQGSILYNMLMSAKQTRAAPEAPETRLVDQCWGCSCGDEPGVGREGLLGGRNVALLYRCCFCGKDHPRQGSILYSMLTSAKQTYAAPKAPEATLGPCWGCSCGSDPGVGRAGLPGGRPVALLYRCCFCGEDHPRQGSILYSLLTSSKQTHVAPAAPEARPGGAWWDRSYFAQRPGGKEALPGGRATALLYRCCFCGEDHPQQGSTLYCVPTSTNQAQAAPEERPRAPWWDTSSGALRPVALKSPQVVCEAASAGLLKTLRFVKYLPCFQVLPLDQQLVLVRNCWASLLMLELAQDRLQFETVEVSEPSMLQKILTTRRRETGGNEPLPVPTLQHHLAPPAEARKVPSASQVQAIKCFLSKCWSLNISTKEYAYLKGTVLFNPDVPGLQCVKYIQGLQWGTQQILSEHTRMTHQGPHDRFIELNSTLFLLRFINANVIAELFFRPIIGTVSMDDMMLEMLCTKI

inhibition, inactive:
COc1ccccc1CCC(=O)OCC(=O)N1CCN(S(=O)(=O)c2ccc(C)cc2C)CC1 1.66%, COc1cc(OC)c(C(=O)NNC(=O)c2ccc(NS(=O)(=O)c3cccs3)cc2)cc1OC 1.04%, O=C(CCc1ccccc1)Nc1ncc([N+](=O)[O-])s1 3.12%, C/C(=N\NC(=O)c1ccccc1F)c1ccccn1 -7.54%, COc1ccc(C(=O)NCC[N+](C)(C)C)cc1 1.64%, CC1CCN(CCCNC(=O)CN2C(=O)CSc3ccc(S(=O)(=O)N4CCCCC4)cc32)CC1 2.3%, CCN(c1ccccc1)S(=O)(=O)c1ccc(OCC(=O)N2CCCC2)cc1 0.88%, CCN(CC(=O)Nc1c(F)cccc1F)C(=O)c1cnc(C)cn1 0.35%, O=C(N/N=C\C1CC=CCC1)c1ccc(Br)o1 (stereo unspecified) 0.48%, COc1ccc(CCNC(=O)COC(=O)Cc2ccccc2F)cc1 0.17%, CC(C)(O)C#Cc1ccc(CNC[C@H]2O[C@@H](n3cnc4c(=O)[nH]c(N)nc43)[C@H](O)[C@@H]2O)s1 -1.28%, C=CCn1c(SCC(=O)Nc2ccc(NC(C)=O)cc2)nc2sc(C)c(C)c2c1=O -0.94%, CC(Oc1ccccc1[N+](=O)[O-])C(=O)N/N=C/c1ccoc1 (stereo unspecified) 1.13%, Cc1cc(C)c(C)c(S(=O)(=O)N2CCN(C(=O)c3ccc4c(=O)n5c(nc4c3)CCC5)CC2)c1C 0.85%

inhibition, active:
Cc1ccccc1OCC(=O)Nc1ccc2c(c1)ncn2C 8.73%, Cc1c(C(=O)Nc2ccccn2)oc2ccc(Br)cc12 12.8%, C(=N\Nc1ccc2ccccc2n1)/c1ccc2c(c1)OCO2 13.2%, O=C(CSc1cccc[n+]1[O-])c1ccc(-c2ccccc2)cc1 3.72%, O=C(NCCOc1ccccc1)c1ccccc1F 13.3%, COc1ccccc1-c1cc(C(=O)N2CCCCC2)no1 13.3%, O=[N+]([O-])c1ccc2oc(-c3cccc(O)c3)nc2c1 10.7%, COc1ccc(Nc2ncc(F)c(N3CCOCC3)n2)cc1 11.3%, COc1ccccc1Cc1c(-c2ccc(F)cc2)nc2ccc(C)cn12 4.48%, O=C1C(C=NCC2CCCO2)=C(O)c2ccccc21 (stereo unspecified) 7.49%, CC(C)c1ccc(Nc2nnc(SCC(=O)c3nnc(-c4ccccc4)o3)s2)cc1 7.92%, O=C(Nc1ccc(Cl)c(Cl)c1)c1ccccc1NC(=O)C1CC=CCC1C(=O)O (stereo unspecified) 7.46%, CC(C)c1ccc(C=NNc2ccc([N+](=O)[O-])cn2)cc1 14.9%, COc1ccc(-c2csc(-c3cccs3)n2)cc1OC 10.7%, CN(C(=O)c1cc2c(=O)n3ccccc3nc2s1)C1CCCCC1 9.28%, CC1CCCN(c2ccc(C(=O)NCCc3ccccc3)cn2)C1 (stereo unspecified) 7.54%, CC(C)Cc1cc(C(=O)NCCc2ccccc2)no1 8.87%, O=C(Nc1ncccc1O)c1ccc(S(=O)(=O)N2CCCC2)cc1 10.3%, CN1CCN(C(=O)c2ccc(-c3ccc(Br)cc3)o2)CC1 6.02%, COC(=O)c1sc(NC(=O)c2ccc(OC)cc2OC)nc1C 13.9%, O=c1c2c(nc3cc(-c4cccc(Cl)c4)[nH]n13)CCCC2 22.3%, Cc1cccc(NC(=O)/C=C/c2ccc3c(c2)OCO3)n1 13.6%, NC(=O)CSc1nnc(NC(=O)c2ccc3ccccc3c2)s1 10%, O=C(O)c1cccc(N=NN2CCCCCC2)c1 15%, COc1cc(C2c3cc4c(cc3C(O)C3COC(=O)C23)OCO4)cc(OC)c1OC (stereo unspecified) 19.5%, OC(c1ccccc1)c1nc(-c2cnc3ccccc3c2)cs1 (stereo unspecified) 13%, CCOc1ccc(-c2nnc(-c3ccco3)o2)cc1 9.81%, O=C(NC(=S)Nc1ccc(Cl)cc1Cl)C1CC1 5.19%, Nc1ccc2nn(-c3ccc(Cl)cc3)nc2c1 15.9%, COc1ccc(/C=C/C(=O)Nc2ccc(C34CC5CC(CC(O)(C5)C3)C4)cc2)cc1OC 4.27%, O=C(Nc1ccc2c(c1)CCC2)c1ccc(Br)s1 15.1%, Cc1ccc(S(=O)Cc2ccc(C(=O)N3CCN(C4CCCCC4)CC3)o2)cc1 (stereo unspecified) 5.33%, CCc1ccc2oc(-c3ccc(N)cc3)nc2c1 12.2%, O=C(Nc1ccc2ccccc2c1[N+](=O)[O-])c1ccccc1 8.86%, O=C(NCC1CCCO1)c1cc2c(s1)CCCC2 (stereo unspecified) 5.13%, O=C(c1cc(-c2cccs2)on1)N1CCCCC1 12.9%, Cc1csc(SCC(=O)Nc2sccc2C#N)n1 16.1%, O=C(c1cnn(-c2ccc(Cl)cc2)c1)c1ccccc1O 11.7%, CC[C@]1(O)C[C@@H]2CN(CCc3c([nH]c4ccccc34)[C@@](C(=O)OC)(c3cc4c(cc3OC)N(C)[C@H]3[C@@](O)(C(=O)OC)[C@H](OC(C)=O)[C@]5(CC)C=CCN6CC[C@]43[C@@H]65)C2)C1 19.4%, Brc1ccc2nc(N3CCCC3)sc2c1 7.35%, O=C(O)c1ccc(N/N=C/c2cn(-c3ccccc3)nc2-c2cccs2)cc1 12.7%, CCCNC(=O)C1CC(=O)N(c2ccc(OCc3ccccc3)cc2)C1 (stereo unspecified) 14.4%, O=C(Nc1ccn(Cc2ccccc2)n1)c1n[nH]c([N+](=O)[O-])c1Cl 10.4%, O=c1oc(/C=C/c2ccccc2)nc2ccccc12 11.2%, Cc1ccccc1Nc1nc(N)nc(CSc2ccccc2)n1 19.3%, Cc1ccc(C(=O)NNC(=O)c2ccc3c(c2)OCCO3)cc1 3.83%, CC(C)c1ccc(Nc2ncccc2C#N)cc1 5.79%, O=C(Nc1ncccc1O)c1ccc(S(=O)(=O)N2CCCCCC2)cc1 7.57%, CCSc1nnc(NC(=O)c2ccc(C)cc2)s1 10%, Cc1nn(-c2ccc([N+](=O)[O-])cc2)c(N)c1-c1ccccc1 15.1%, Cc1ccc(-n2cc3ccc([N+](=O)[O-])cc3n2)cc1 12.1%, COc1ccc(-c2cn3ccsc3n2)cc1 12.2%, O=C(Nc1ncccc1O)c1ccc(C(=O)c2ccccc2)cc1 51.3%, c1ccc(Cc2c(-c3ccco3)nc3c4ccccc4ccn23)cc1 12.1%, COc1ccc2nc(SCc3ccccc3)nc(C)c2c1 20.3%, CCCc1cc(C(=O)Nc2ccc(Cl)cn2)cs1 8.76%, COC(=O)Nc1nc2ccc(C(=O)C3CC3)cc2[nH]1 17.1%, CCc1ccc(NC(=O)N2CCc3ccccc3C2)cc1 5.01%, CC(=O)Nc1cccc(-c2csc(Nc3cccc(C)n3)n2)c1 10.7%, Cc1cc(C(=O)NCCc2ccc(Cl)cc2)c(C)o1 3.8%, CC(C)(C)c1csc(NC2=NS(=O)(=O)c3ccccc32)n1 11.5%, O=C(NC(=S)NC1CCCCC1)c1ccc(Cl)cc1 6.95%, COc1cccc(/C=C/C(=O)Nc2ccc3c(c2)OCCO3)c1 3.84%, S=C(c1ccc(-c2ccccc2)o1)N1CCCCC1 11%, Cc1sc(NC(=O)c2ccc3ncsc3c2)c(C(N)=O)c1C 14.4%, Nc1ccc(C(=O)Nc2ccccc2N)cc1 94.3%, Cc1ccnc(NC(=O)CNC(=O)c2ccccc2)c1 3.68%, Cc1ccc(-c2nc3ccccc3[nH]2)cc1N 11.7%, O=C(NCCc1ccc(F)cc1)c1ccc2nccnc2c1 12.4%, CC[C@]1(O)CC2CN(CCc3c([nH]c4ccccc34)[C@@](C(=O)OC)(c3cc4c(cc3OC)N(C=O)[C@H]3[C@@](O)(C(=O)OC)[C@H](OC(C)=O)[C@]5(CC)C=CCN6CC[C@]43[C@@H]65)C2)C1 (stereo partly specified) 17.7%, Cc1nc2cc(NC(=O)Nc3cccc(F)c3)ccc2n1C 15.5%, Cc1ccnc(NC(=O)CCNS(=O)(=O)c2ccc(C)c(C)c2)c1 14%, NS(=O)(=O)c1ccc2nc(NC(=O)C3=COCCO3)sc2c1 9.88%, CNCC(O)c1ccc(O)c(O)c1 (stereo unspecified) 3.72%, Nc1c(C(=O)Nc2ccc3c(c2)OCCO3)nnn1Cc1ccccc1 12.5%, CCOc1ccc(S(=O)(=O)Nc2cccc(C(=O)NCC3(N4CCCCC4)CCCCC3)c2)cc1 8.51%, CCCOc1ccc(C(=O)NCCc2ccccc2)cc1 11.2%, Clc1ccc(Nc2nc(-c3cccs3)cs2)nc1 13.8%, Cc1ccc(-c2nc3ccc(Br)cn3c2Cc2ccccc2C(F)(F)F)cc1 5.68%, COc1ccc(-c2cn3ccc(C)cc3n2)cc1 9.6%, Cn1ccnc1SCC(=O)Nc1ccc2c(c1)OCCO2 10.6%, COc1ccc(-c2csc(Nc3ccccn3)n2)cc1 12.8%, Cc1ccc(N/C=C/C(=O)c2ccccc2)cc1C 10.3%, Cc1nc(NC(=O)c2ccc3c(c2)OCCO3)ccc1Br 12.1%, COc1cc(/C=N/O)ccc1OCc1ccc([N+](=O)[O-])cc1 11.6%, CC1CCN(C(=O)COC(=O)c2cc(=O)[nH]c3ccccc23)CC1 9.14%, CCOc1cccc(/C=C/c2ccc3ccccc3n2)c1OC(C)=O 10.4%
